In the supplement of paper PMC10849652:
Targets with a hit are over-represented here; the source holds about 7,900 in all. About 0.6% of all pairs of compound and target were hits.

Tests used:
Experiment in all cases: log2 fold change, soluble protein after heating vs DMSO (PISA); higher = thermal stabilisation; K562 cells, 10 uM, 30 min; active = over 0.2 and 3.5 SD of the protein, either way, in both replicates (recomputed)
[1] = compound: CC[C@@H]1C(=O)N(C)c2cnc(Nc3ccc(C(=O)NC4CCN(C)CC4)cc3OC)nc2N1C1CCCC1
How it was run: (§1)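 Soluble protein was defined as the supernatant after 21,000xg for 90 min. It came from K562 cells at 2×10^6 cells/mL given 10 μM compound for 30 min, heated in aliquots for 3 min across 48°C-58°C, pooled, and extracted in PBS with 0.5% NP-40 at 4°C, and was quantified by TMTpro 16plex LC-MS/MS with equalised channel sums. Thermal stability against control samples, from duplicates, is reported as log2 fold change.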

volasertib = compound: CC[C@@H]1C(=O)N(C)c2cnc(Nc3ccc(C(=O)N[C@H]4CC[C@H](N5CCN(CC6CC6)CC5)CC4)cc3OC)nc2N1C(C)C [volasertib]
How it was run: as §1

[2] = compound: CC[C@H](C)N1C=C(C2=C(C=C(C=C21)C3=CN=C(C=C3)N4CCNCC4)C(=O)NCC5=C(C=C(NC5=O)C)C)C
How it was run: as §1

epoxomicin = compound: CC[C@H](C)[C@@H](C(=O)N[C@@H]([C@@H](C)O)C(=O)N[C@@H](CC(C)C)C(=O)[C@]1(CO1)C)NC(=O)[C@H]([C@@H](C)CC)N(C)C(=O)C [epoxomicin]
How it was run: as §1

[3] = compound: CCn1c(C(=O)N(C2CC2)C2CC2)cc2c3c(ncn3C)c(Nc3cc(C)n(C)n3)nc21
How it was run: as §1

[4] = compound: CCn1cc(-c2ccnc3[nH]c(-c4cccc(CN(C)C)c4)cc23)c(-c2ccc(NC(=O)N(C)C)cc2)n1
How it was run: as §1

[5] = compound: CN(C)CC(=O)Nc1ccc2[nH]c(=O)c3ccccc3c2c1
How it was run: as §1

rosiglitazone = compound: CN(CCOC1=CC=C(C=C1)C[C@H]2C(=O)NC(=O)S2)C3=CC=CC=N3 (racemic) [rosiglitazone]
How it was run: as §1

[6] = compound: CN1C2=C(C3=C1C(=O)N(N=C3)CC4=CC(=CC=C4)N)SC(=C2)S(=O)C
How it was run: as §1

[7] = compound: CN1CCC(CNc2ccc3ncc(-c4cccc(OC(F)(F)F)c4)n3n2)CC1
How it was run: as §1

saracatinib = compound: CN1CCN(CCOc2cc(OC3CCOCC3)c3c(Nc4c(Cl)ccc5c4OCO5)ncnc3c2)CC1 [saracatinib]
How it was run: as §1

sotrastaurin = compound: CN1CCN(c2nc(C3=C(c4c[nH]c5ccccc45)C(=O)NC3=O)c3ccccc3n2)CC1 [sotrastaurin]
How it was run: as §1

alvocidib = compound: CN1CC[C@H](c2c(O)cc(O)c3c(=O)cc(-c4ccccc4Cl)oc23)[C@H](O)C1 [alvocidib]
How it was run: as §1

Tubastatin A = compound: CN1CCc2c(c3ccccc3n2Cc2ccc(C(=O)NO)cc2)C1 [Tubastatin A]
How it was run: as §1

[8] = compound: CNC(=O)C1=CC=CC=C1NC2=NC(=NC=C2Cl)NC3=C(C=C(C=C3)N4CCOCC4)OC
How it was run: as §1

defactinib = compound: CNC(=O)c1ccc(Nc2ncc(C(F)(F)F)c(NCc3nccnc3N(C)S(C)(=O)=O)n2)cc1 [defactinib]
How it was run: as §1

rucaparib = compound: CNCc1ccc(-c2[nH]c3cc(F)cc4c3c2CCNC4=O)cc1 [rucaparib]
How it was run: as §1

[9] = compound: CNc1nc(-c2ccc3c(N)n[nH]c3c2)cc(N2C[C@@H](C(=O)NC3CCCCC3)CC[C@H]2C)n1
How it was run: as §1

encorafenib = compound: COC(=O)N[C@@H](C)CNc1nccc(-c2cn(C(C)C)nc2-c2cc(Cl)cc(NS(C)(=O)=O)c2F)n1 [encorafenib]
How it was run: as §1

[10] = compound: COC(=O)[C@H](CCSC)NC(=O)C1=C(C=C(C=C1)NC[C@H](CS)N)C2=CC=CC=C2
How it was run: as §1

Measured: log2 fold change

H2AZ1 (UniProt P0C0S5)
inactive: [1] 0 | volasertib 0.065 | [2] -0.084 | epoxomicin -0.311 | [3] 0.054 | [4] 0.103 | [5] -0.071 | rosiglitazone -0.052 | [6] 0.435 | [7] 0.026 | saracatinib -0.082 | sotrastaurin 0.067 | alvocidib 0.093 | Tubastatin A -0.017 | [8] -0.102 | defactinib 0.259 | rucaparib 0.396 | [9] -0.014 | encorafenib 0.107 | [10] 0.105

HNRNPH1 (UniProt P31943)
inactive: [1] -0.124 | [2] 0.1 | epoxomicin 0.018 | [3] -0.192 | [4] -0.025 | [5] 0.072 | rosiglitazone 0.025 | [6] 0.083 | [7] -0.247 | saracatinib -0.018 | sotrastaurin -0.157 | alvocidib -0.163 | Tubastatin A 0.076 | [8] -0.065 | defactinib -0.278 | rucaparib 0.08 | [9] 0.058 | encorafenib 0.114 | [10] -0.047
active: volasertib -0.583

GID4 (UniProt Q8IVV7)
Chain of UniProt Q8IVV7 (Q8IVV7 whole entry, looked up): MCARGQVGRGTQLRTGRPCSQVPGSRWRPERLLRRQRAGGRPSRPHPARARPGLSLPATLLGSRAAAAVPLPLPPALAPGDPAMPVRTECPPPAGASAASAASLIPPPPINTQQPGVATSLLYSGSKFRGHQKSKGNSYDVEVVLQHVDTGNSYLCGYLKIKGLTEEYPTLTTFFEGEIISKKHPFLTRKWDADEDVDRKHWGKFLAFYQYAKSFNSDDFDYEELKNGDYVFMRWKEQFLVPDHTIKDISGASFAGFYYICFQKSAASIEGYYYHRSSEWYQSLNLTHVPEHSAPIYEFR
inactive: [1] 0.082 | volasertib 0.037 | [2] 0.044 | epoxomicin -0.019 | [3] 0.08 | [4] 0.116 | [5] -0.21 | rosiglitazone 0.003 | [6] -0.093 | [7] -0.006 | saracatinib 0.04 | sotrastaurin -0.091 | alvocidib -0.006 | Tubastatin A 0.015 | [8] -0.038 | defactinib 0.032 | rucaparib 0.032 | [9] -0.079 | encorafenib -0.072 | [10] 0.139

HMGB3 (UniProt O15347)
Chain of UniProt O15347 (O15347 whole entry, looked up): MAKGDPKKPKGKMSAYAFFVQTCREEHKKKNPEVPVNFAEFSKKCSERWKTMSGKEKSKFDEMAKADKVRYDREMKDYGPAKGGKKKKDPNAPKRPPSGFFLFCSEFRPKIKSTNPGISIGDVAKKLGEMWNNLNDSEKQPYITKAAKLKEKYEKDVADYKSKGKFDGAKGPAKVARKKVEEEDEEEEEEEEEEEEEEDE
inactive: [1] -0.182 | volasertib 0.064 | [2] 0.053 | epoxomicin -0.007 | [3] 0.015 | [4] -0.021 | [5] -0.022 | rosiglitazone 0 | [6] -0.039 | [7] 0.015 | saracatinib 0.05 | sotrastaurin 0.031 | alvocidib -0.022 | Tubastatin A 0 | [8] -0.076 | defactinib 0.089 | rucaparib 0.008 | [9] -0.073 | encorafenib -0.063 | [10] 0.021

GLA (UniProt P06280)
inactive: [2] 0.002 | epoxomicin 0.026 | [3] 0.016 | [4] 0.03 | [5] -0.001 | rosiglitazone -0.07 | [6] 0.005 | saracatinib 0.056 | sotrastaurin -0.027 | alvocidib -0.008 | Tubastatin A -0.027 | [8] -0.02 | defactinib 0.008 | rucaparib 0.04 | [9] -0.043 | encorafenib -0.022 | [10] 0.059
active: [1] -0.449 | volasertib -0.911 | [7] -0.535

FOXK1 (UniProt P85037)
Chain of UniProt P85037 (P85037 whole entry, looked up): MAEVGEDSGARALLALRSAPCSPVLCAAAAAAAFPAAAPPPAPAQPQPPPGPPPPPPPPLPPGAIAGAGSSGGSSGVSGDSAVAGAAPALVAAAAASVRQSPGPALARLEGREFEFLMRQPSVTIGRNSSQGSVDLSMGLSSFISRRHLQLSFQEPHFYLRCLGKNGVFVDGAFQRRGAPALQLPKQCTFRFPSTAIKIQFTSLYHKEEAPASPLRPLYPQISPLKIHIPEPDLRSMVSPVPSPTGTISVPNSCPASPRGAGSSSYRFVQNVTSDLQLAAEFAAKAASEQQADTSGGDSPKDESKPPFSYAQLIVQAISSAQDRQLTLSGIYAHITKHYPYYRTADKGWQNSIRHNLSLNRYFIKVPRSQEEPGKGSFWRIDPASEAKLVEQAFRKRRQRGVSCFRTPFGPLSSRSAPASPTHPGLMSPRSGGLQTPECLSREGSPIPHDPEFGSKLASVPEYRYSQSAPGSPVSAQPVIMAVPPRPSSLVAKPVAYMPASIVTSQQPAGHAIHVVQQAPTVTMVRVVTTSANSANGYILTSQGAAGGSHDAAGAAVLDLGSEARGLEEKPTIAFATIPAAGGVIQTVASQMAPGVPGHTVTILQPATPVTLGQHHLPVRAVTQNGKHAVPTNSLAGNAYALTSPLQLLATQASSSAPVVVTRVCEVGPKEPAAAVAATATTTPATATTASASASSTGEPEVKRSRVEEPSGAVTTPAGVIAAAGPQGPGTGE
active: sotrastaurin -1.37 | alvocidib -1.01
inactive: [1] 0.429 | volasertib -0.017 | [2] 0.035 | epoxomicin 0.027 | [3] -0.094 | [4] 0.041 | [5] -0.001 | rosiglitazone -0.077 | [6] -0.289 | [7] 0.456 | saracatinib 0.214 | Tubastatin A -0.112 | [8] 0.2 | defactinib -0.941 | rucaparib -0.759 | [9] 0.615 | encorafenib 0.054 | [10] -0.111

GEMIN6 (UniProt Q8WXD5)
Chain of UniProt Q8WXD5 (Q8WXD5 whole entry, looked up): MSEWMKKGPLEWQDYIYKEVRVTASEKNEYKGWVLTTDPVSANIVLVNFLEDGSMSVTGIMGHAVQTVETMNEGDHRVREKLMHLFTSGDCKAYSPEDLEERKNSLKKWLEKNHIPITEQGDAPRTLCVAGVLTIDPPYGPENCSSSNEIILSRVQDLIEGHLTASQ
inactive: [1] 0.109 | volasertib 0.148 | [2] -0.052 | epoxomicin 0.093 | [3] -0.017 | [4] -0.019 | [5] -0.039 | rosiglitazone 0.071 | [6] -0.087 | [7] -0.048 | saracatinib 0.063 | sotrastaurin 0.002 | alvocidib -0.028 | Tubastatin A 0.072 | [8] 0.013 | defactinib -0.061 | rucaparib 0.069 | [9] -0.028 | encorafenib -0.04 | [10] -0.112

HIC2 (UniProt Q96JB3)
inactive: [1] 0.028 | volasertib -0.19 | [2] 0.032 | epoxomicin -0.134 | [3] 0.126 | [4] 0.128 | [5] -0.035 | rosiglitazone -0.185 | [6] 0.164 | [7] -0.006 | saracatinib -0.152 | sotrastaurin -0.236 | alvocidib 0.033 | Tubastatin A -0.034 | [8] -0.011 | defactinib -0.008 | rucaparib 0.142 | [9] -0.019 | encorafenib 0.045 | [10] 0.089

HOMER1 (UniProt Q86YM7)
inactive: [1] -0.018 | volasertib 0.024 | [2] -0.099 | epoxomicin 0.006 | [3] 0.017 | [4] -0.025 | [5] 0.018 | rosiglitazone -0.011 | [6] -0.018 | [7] 0.033 | saracatinib 0.032 | sotrastaurin 0.045 | alvocidib -0.047 | Tubastatin A -0.084 | [8] 0.021 | defactinib 0.015 | rucaparib 0.021 | [9] 0.007 | encorafenib 0.04 | [10] -0.047

HBZ (UniProt P02008)
Chain of UniProt P02008 (P02008 whole entry, looked up): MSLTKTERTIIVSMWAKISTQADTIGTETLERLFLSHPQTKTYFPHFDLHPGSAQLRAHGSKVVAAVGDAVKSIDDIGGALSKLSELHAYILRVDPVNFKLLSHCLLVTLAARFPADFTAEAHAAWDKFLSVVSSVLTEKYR
active: epoxomicin 0.288
inactive: [1] 0.03 | volasertib -0.065 | [2] -0.026 | [3] 0.061 | [4] -0.021 | [5] 0.019 | rosiglitazone -0.005 | [6] -0.012 | [7] 0.016 | saracatinib 0.022 | sotrastaurin 0.03 | alvocidib 0.036 | Tubastatin A 0 | [8] -0.041 | defactinib 0.011 | rucaparib -0.026 | [9] -0.006 | encorafenib -0.004 | [10] -0.025

FHOD1 (UniProt Q9Y613)
Chain of UniProt Q9Y613 (Q9Y613 whole entry, looked up): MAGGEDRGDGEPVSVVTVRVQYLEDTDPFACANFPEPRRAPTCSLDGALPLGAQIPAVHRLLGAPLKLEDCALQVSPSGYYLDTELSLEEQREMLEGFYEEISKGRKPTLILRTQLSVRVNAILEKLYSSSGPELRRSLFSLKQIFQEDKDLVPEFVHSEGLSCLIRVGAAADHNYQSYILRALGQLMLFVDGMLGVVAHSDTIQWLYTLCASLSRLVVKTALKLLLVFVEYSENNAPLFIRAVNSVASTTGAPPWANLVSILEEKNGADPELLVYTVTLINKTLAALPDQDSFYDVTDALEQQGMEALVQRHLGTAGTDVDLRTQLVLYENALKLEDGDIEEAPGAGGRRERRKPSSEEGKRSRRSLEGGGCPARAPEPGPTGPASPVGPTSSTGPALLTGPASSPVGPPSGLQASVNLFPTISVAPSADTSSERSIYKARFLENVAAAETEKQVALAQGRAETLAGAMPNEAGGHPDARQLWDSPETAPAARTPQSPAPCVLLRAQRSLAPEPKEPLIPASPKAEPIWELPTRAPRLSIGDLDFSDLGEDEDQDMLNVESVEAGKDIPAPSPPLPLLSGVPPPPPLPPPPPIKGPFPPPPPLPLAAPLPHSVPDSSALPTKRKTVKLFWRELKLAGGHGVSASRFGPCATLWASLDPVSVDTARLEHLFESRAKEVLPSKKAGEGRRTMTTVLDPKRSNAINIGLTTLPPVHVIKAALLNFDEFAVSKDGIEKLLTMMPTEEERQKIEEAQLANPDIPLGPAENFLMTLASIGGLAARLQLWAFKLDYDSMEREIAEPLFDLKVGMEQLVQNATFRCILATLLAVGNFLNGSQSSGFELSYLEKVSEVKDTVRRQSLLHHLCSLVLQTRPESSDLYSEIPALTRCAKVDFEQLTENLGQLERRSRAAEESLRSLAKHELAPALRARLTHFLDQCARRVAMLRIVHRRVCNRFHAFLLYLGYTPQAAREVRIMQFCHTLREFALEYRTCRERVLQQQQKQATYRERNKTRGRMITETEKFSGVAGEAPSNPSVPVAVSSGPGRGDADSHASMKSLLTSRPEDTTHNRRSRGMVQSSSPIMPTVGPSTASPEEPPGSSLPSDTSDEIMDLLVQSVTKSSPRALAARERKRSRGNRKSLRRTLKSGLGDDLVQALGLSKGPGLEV
inactive: [1] 0.127 | volasertib -0.055 | [2] 0.075 | epoxomicin -0.171 | [3] -0.148 | [4] 0.093 | [5] -0.048 | rosiglitazone 0.039 | [6] 0.372 | [7] -0.022 | saracatinib -0.143 | sotrastaurin -0.112 | alvocidib 0.292 | [8] -0.027 | defactinib -0.042 | rucaparib 0.442 | [9] 0.101 | encorafenib 0.187 | [10] 0.049

FAM91A1 (UniProt Q658Y4)
active: epoxomicin -0.675 | [7] 0.233
inactive: [1] 0.062 | volasertib 0.221 | [2] -0.007 | [3] -0.08 | [4] -0.015 | [5] -0.003 | rosiglitazone 0.037 | [6] 0.001 | saracatinib 0.055 | sotrastaurin -0.049 | alvocidib -0.037 | Tubastatin A 0.005 | [8] 0.059 | defactinib 0 | rucaparib -0.015 | [9] 0.002 | encorafenib 0.05 | [10] -0.025

GSTT1 (UniProt P30711)
Chain of UniProt P30711 (P30711 whole entry, looked up): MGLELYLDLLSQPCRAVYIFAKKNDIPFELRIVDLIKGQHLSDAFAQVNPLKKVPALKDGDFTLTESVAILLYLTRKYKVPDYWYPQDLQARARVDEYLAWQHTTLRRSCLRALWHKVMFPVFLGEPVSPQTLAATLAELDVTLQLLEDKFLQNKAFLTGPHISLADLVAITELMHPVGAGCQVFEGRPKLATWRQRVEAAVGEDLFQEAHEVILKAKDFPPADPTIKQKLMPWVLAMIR
inactive: [1] 0.02 | volasertib -0.057 | [2] -0.038 | epoxomicin 0.203 | [3] -0.019 | [4] 0.019 | [5] -0.034 | rosiglitazone -0.024 | [6] -0.058 | [7] -0.002 | saracatinib -0.011 | alvocidib -0.023 | Tubastatin A 0.015 | [8] -0.029 | defactinib -0.027 | rucaparib 0.028 | [9] 0 | encorafenib 0.023 | [10] -0.062

GNAS (UniProt Q5JWF2)
Chain of UniProt Q5JWF2 (Q5JWF2 whole entry, looked up): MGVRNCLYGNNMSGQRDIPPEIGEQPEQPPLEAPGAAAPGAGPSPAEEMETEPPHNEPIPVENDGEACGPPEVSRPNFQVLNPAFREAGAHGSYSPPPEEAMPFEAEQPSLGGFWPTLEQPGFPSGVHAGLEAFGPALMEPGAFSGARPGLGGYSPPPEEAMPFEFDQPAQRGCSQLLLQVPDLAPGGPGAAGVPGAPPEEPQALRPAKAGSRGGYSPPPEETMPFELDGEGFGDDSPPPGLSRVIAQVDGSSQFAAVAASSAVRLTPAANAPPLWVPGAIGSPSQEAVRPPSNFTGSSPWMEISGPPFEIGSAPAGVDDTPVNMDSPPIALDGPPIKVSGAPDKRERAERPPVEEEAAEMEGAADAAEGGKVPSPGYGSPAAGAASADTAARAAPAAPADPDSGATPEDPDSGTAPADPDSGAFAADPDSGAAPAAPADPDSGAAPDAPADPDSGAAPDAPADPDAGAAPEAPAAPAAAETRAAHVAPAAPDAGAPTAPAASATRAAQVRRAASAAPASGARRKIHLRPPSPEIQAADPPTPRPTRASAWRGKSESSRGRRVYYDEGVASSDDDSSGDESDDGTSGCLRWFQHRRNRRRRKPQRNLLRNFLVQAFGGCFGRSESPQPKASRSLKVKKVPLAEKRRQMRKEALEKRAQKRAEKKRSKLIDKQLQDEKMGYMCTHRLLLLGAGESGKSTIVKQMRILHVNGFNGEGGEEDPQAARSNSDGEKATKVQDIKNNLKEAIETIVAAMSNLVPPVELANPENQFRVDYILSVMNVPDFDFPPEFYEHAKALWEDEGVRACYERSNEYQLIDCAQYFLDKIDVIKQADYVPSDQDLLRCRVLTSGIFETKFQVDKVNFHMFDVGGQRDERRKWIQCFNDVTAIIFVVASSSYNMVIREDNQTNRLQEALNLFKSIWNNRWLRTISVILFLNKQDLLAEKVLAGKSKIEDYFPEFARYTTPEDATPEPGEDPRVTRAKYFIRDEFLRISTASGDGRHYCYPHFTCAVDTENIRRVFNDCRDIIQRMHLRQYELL
inactive: [1] 0.125 | volasertib 0.164 | [2] 0.032 | epoxomicin 0.011 | [3] 0.016 | [4] 0 | [5] -0.02 | rosiglitazone 0.006 | [6] -0.03 | [7] 0.057 | saracatinib -0.023 | sotrastaurin 0.036 | alvocidib 0.025 | Tubastatin A 0.011 | [8] -0.004 | defactinib 0.012 | rucaparib 0.029 | [9] 0.069 | encorafenib 0.021 | [10] -0.041

GSR (UniProt P00390)
inactive: [1] 0.04 | volasertib 0.034 | [2] -0.038 | epoxomicin 0.001 | [3] -0.023 | [4] -0.008 | [5] -0.018 | rosiglitazone 0.024 | [6] -0.071 | [7] -0.02 | saracatinib -0.021 | sotrastaurin 0.048 | alvocidib 0 | Tubastatin A 0.008 | [8] -0.006 | defactinib -0.016 | rucaparib -0.025 | [9] -0.021 | encorafenib -0.02 | [10] 0.002

GBA2 (UniProt Q9HCG7)
Chain of UniProt Q9HCG7 (Q9HCG7 whole entry, looked up): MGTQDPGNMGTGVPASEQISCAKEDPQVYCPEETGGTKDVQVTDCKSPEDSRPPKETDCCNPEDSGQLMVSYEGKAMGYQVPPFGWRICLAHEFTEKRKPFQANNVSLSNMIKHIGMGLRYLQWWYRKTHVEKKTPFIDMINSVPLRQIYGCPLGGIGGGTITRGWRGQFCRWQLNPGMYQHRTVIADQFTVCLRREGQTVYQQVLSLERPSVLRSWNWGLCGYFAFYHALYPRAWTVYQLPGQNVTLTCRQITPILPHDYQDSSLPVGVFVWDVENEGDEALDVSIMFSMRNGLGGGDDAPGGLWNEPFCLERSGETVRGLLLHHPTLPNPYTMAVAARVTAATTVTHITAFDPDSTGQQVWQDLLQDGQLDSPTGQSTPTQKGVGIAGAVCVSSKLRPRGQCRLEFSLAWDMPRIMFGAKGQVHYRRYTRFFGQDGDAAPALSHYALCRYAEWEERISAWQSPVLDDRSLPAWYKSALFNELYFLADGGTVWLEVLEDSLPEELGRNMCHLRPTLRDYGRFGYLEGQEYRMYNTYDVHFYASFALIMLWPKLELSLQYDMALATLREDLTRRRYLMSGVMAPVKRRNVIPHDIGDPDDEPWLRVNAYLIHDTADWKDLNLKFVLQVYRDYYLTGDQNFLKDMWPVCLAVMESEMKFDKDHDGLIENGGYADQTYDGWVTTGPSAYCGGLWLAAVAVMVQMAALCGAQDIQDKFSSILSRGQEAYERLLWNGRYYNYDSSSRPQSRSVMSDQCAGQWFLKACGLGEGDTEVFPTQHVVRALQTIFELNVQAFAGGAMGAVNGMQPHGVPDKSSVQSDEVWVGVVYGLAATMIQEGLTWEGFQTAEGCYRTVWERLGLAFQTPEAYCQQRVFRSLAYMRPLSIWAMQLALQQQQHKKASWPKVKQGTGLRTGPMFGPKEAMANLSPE
active: volasertib 0.308
inactive: [1] 0 | [2] -0.082 | epoxomicin -0.062 | [3] -0.075 | [5] 0.027 | rosiglitazone -0.07 | [6] -0.085 | saracatinib -0.046 | sotrastaurin -0.026 | alvocidib -0.063 | Tubastatin A -0.03 | [8] -0.012 | defactinib -0.07 | rucaparib -0.266 | [9] 0.11 | encorafenib 0.084 | [10] 0.071
